Laboratory results reported in PubChem BioAssay (NCI).
Values joined by “and” are separate entries in the source; they are usually repeats but may differ in a detail not shown here. Identical values can stand only once. The panel holds about 83,000 compounds, 20% with a hit somewhere; the sample as a whole holds those more often.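 A percent growth of 40 corresponds to 60% growth inhibition; 0 means no net growth; -100 means all cells died. Active threshold: below 10.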 A number with no mark means an inactive call. Active and inactive are the calls of the source.

Assays:
Test in all cases: NCI-60 one-dose screen, 48 h (100 = growth as untreated, 0 = no growth, -100 = all killed)
Conditions in all cases: 10 µM unless noted
HCT-15 colon = tested on: HCT-15 colon
SNB-75 CNS = tested on: SNB-75 CNS
SNB-19 CNS = tested on: SNB-19 CNS
U251 CNS = tested on: U251 CNS
PC-3 prostate = tested on: PC-3 prostate
SK-MEL-5 melanoma = tested on: SK-MEL-5 melanoma
UACC-62 melanoma = tested on: UACC-62 melanoma
LOX IMVI melanoma = tested on: LOX IMVI melanoma
SK-MEL-28 melanoma = tested on: SK-MEL-28 melanoma
SK-MEL-2 melanoma = tested on: SK-MEL-2 melanoma
EKVX NSCLC = tested on: EKVX NSCLC
SN12C renal = tested on: SN12C renal
UO-31 renal = tested on: UO-31 renal
TK-10 renal = tested on: TK-10 renal
ACHN renal = tested on: ACHN renal
CAKI-1 renal = tested on: CAKI-1 renal
A498 renal = tested on: A498 renal
CCRF-CEM leukemia = tested on: CCRF-CEM leukemia
MOLT-4 leukemia = tested on: MOLT-4 leukemia
HT29 colon = tested on: HT29 colon

SMILES	growth (HCT-15 colon)	growth (SNB-75 CNS)	growth (SNB-19 CNS)	growth (U251 CNS)	growth (PC-3 prostate)	growth (SK-MEL-5 melanoma)	growth (UACC-62 melanoma)	growth (LOX IMVI melanoma)	growth (SK-MEL-28 melanoma)	growth (SK-MEL-2 melanoma)	growth (EKVX NSCLC)	growth (SN12C renal)	growth (UO-31 renal)	growth (TK-10 renal)	growth (ACHN renal)	growth (CAKI-1 renal)	growth (A498 renal)	growth (CCRF-CEM leukemia)	growth (MOLT-4 leukemia)	growth (HT29 colon)
COc1cc(CNC(=O)CCCC/C=C/C(C)C)ccc1OCc1cn(-c2ccc([N+](=O)[O-])cc2)nn1	96.2%	83.9%	97.4%	86.4%	78%	76.1%	69.3%	89.5%	102%	92%	75.3%	91.7%	60.6%	92.7%	90.7%	96.7%	82%	84.9%	79.3%	–
COC(=O)/C=C1/SC(=Nc2ccc([N+](=O)[O-])cc2)N(CCc2c[nH]c3ccccc23)C1=O	29.9%	84.3%	69.2%	46.9%	63.4%	84.9%	51%	-9.3% (active)	76.8%	68.1%	87.2%	58.8%	48.8%	103%	64.6%	73.1%	78.2%	8.51% (active)	-2.1% (active)	–
C/C=C(/C)C(=O)O[C@@H]1CC(C)(C)CC2C34OC(=O)[C@@]21CC[C@@]3(C)[C@]1(C)CCC2C(C)(C)C(=O)CC[C@]2(C)C1C[C@@H]4Cl (some centres undefined)	99.3%	76%	92%	92.1%	80.4%	98.4%	85.3%	94.1%	–	103%	92%	102%	84.2%	87.2%	102%	–	89.7%	–	99.6%	98%
CCNC(=O)Oc1ccc(/C(=C(/C)Cc2ccc(OC)cc2)c2ccc(OCCN(CC)CC)cc2)cc1	2.84% (active)	80.8%	74.5%	33.9%	56.5%	-97.1% (active)	-16.4% (active)	-75.2% (active)	-60% (active)	86.5%	69.6%	68.6%	43.1%	65.9%	81.5%	61.4%	80%	35.6%	14.7%	–
Cc1ccc2nc3ccccc3c(NCc3ccc(Cl)cc3)c2c1	14.5%	66.5%	50.3%	25.1%	39.1%	54%	74%	-57.1% (active)	75.5%	102%	55.4%	39.6%	24.5%	82.4%	33.3%	45.7%	13%	18.2%	0.0972% (active)	–
COc1ccc(C/C(C)=C(/c2ccc(OCCN3CCCC3)cc2)c2ccc(OC(=O)NCc3ccccc3)cc2)cc1	61.4%	71.1%	85.6%	67.1%	67.3%	77.8%	84.8%	84.4%	84.7%	104%	87.5%	91.9%	59.9%	92.8%	89.7%	97.7%	107%	47.3%	40%	–
Cc1ccc(-c2nc(C#N)c(S(=O)(=O)N(C)C)o2)cc1	19.7%	83.7%	98.2%	93.3%	103%	92.5%	97.5%	49.8%	102%	91.1%	106%	75.2%	91.7%	–	-59.4% (active)	90%	77%	-10.9% (active)	-22.8% (active)	–
COc1cc(/C=C2/C=C(c3ccc(C(C)(C)C)cc3)N(CCc3ccc(S(N)(=O)=O)cc3)C2=O)cc(OC)c1OC	30.3%	65.9%	69%	41.7%	8.07% (active)	32.1%	59%	42.2%	61.9%	79.2%	51.3%	64.7%	37.1%	82.1%	49.5%	71.6%	82.4%	29.3%	16.3%	–
C=C[C@]1(C)C=C2CC[C@@H]3C(C)(C)C(=O)CC[C@@]3(C)[C@@H]2CC1	106%	90.5%	108%	98.5%	98.8%	109%	97.9%	99.5%	113%	106%	101%	99%	17.9%	98.7%	106%	84%	90.6%	101%	109%	–
COc1cc(/C=C2\CCC/C(=C\c3cc(CN4CCCC4)c(O)c(OC)c3)C2=O)cc(CN2CCCC2)c1O	16.3%	20.3%	44.7%	25.3%	31.2%	71.1%	88.6%	9.9% (active)	92.2%	82.6%	32.4%	30.3%	47.4%	70.1%	48.2%	55.2%	85.3%	17.6%	4.58% (active)	–
O=C([C@H]1C[C@H]1c1ccc(S(F)(F)(F)(F)F)cc1)N1CCN(c2cc(Cl)ccc2C(F)(F)F)CC1	88.1%	101%	97.1%	94.2%	74.2%	89.9%	67.4%	102%	97.1%	91.7%	91.9%	101%	67.8%	93.6%	93.4%	67.3%	94.4%	96.4%	76.9%	–
OB(O)c1ccsc1-c1nc2ccc3[nH]ncc3c2c2c1CCCC2	–	35.2%	76.1%	65.9%	69.4%	57.6%	45.2%	41.1%	72.8%	55.9%	34.7%	56.4%	38.3%	48.7%	23.3%	13.7%	-2.71% (active)	56.2%	58.5%	45.9%
N=C(N)c1ccc(-c2ccc(-c3ccc(Cl)c(Cl)c3)s2)cc1	–	103%	-23.8% (active)	-65.9% (active)	-24.1% (active)	94.8%	88.6%	-71.3% (active)	107%	107%	72.4%	14.3%	54%	109%	-62.7% (active)	-69% (active)	86.7%	1.96% (active)	-14.9% (active)	6.02% (active)
CCOC(=O)n1cc(-c2nonc2-c2cn(C)c3ccc(OC)cc23)c2cc(F)ccc21	–	70.2%	76.1%	83.1%	65%	92%	52.6%	72.2%	99.6%	99.8%	73.3%	77.5%	52.1%	94.2%	60.2%	52.2%	67.5%	80.9%	80.3%	–
Cc1ccc(NC(=O)c2ccc(CN3CCN(C)CC3)cc2)cc1Nc1nccc(-c2cccnc2)n1	–	99.4% and 82.5%	112% and 95%	89.4% and 65.7%	89.4% and 72%	77.7% and 63.2%	92.3% and 87.9%	88.4% and 77.1%	109% and 77.8%	–	84.3% and 90.9%	94% and 83.7%	92.4% and 77.6%	110% and 74.9%	101% and 82.7%	100% and 102%	86.3% and 82.5%	93.4% and 49.7%	82% and 45.1%	–
